The results in this text go back to PubChem BioAssay (NCATS).

Inconclusive results are not listed. Where a structure was tested more than once in an assay, its records may differ in their call. The source made the active and inactive calls. Calls come from the whole dose curve; as a rule, active = well fitted curve in the direction sought with a large enough effect; inconclusive = small, poorly fitted or top-dose-only effect, or another doubt; inactive = no such curve, though single readings can be large; an effect the other way counts as inactive or inconclusive.

Experiment [1] in a line: Quantitative highthroughput screen to assess conditional lethalithy of NOMO1 cells grown in RPMI1640 with untreated serum (RPMI+s) (AID 1963876). Note: nearly all actives have a fitted effect of over 35% in size. The procedure, abridged:
(§1)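 Each medium arm—HPLM with 10% dialyzed FBS, or RPMI1640 with 5 mM glucose and 10% untreated or dialyzed FBS—was screened against an 11-point, 3-fold compound titration for 48 h at 37 °C, with CellTiter-Glo luminescence as endpoint.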

Experiment [2] can be described thus: Quantitative highthroughput screen to assess conditional lethalithy of NOMO1 cells grown in RPMI1640 with dialyzed fetal bovine serum (RPMI+ds) (AID 1963877). For viability: series mostly up to about 46 µM. Note: nearly all actives have a fitted effect of over 30% in size. Summed up: as §1
A short description of experiment [3]: Quantitative highthroughput screen to assess conditional lethalithy of NOMO1 cells grown in Human Plasma-Like Medium with dialyzed fetal bovine serum (HPLM+ds) (AID 1963878). Note: nearly all actives have a fitted effect of over 35% in size. Summed up:
as §1

Experiment [4] in a line: Quantitative highthroughput screen to assess conditional lethalithy of P12 Ichikawa cells grown in Human Plasma-Like Medium with dialyzed fetal bovine serum (HPLM+ds) (AID 1963879). For viability: series mostly up to about 46 µM. Note: nearly all actives have a fitted effect of over 35% in size. The note with it: Potency: viability. The procedure, abridged:
as §1

Experiment [5] in a line: Quantitative highthroughput screen to assess conditional lethalithy of P12 Ichikawa cells grown in RPMI1640 with dialyzed fetal bovine serum (RPMI+ds) (AID 1963880). Note: nearly all actives have a fitted effect of over 35% in size. The note with it: Potency: P12-Ichikawa viability. The procedure, abridged: as §1
A short description of experiment [6]: Quantitative highthroughput screen to assess conditional lethalithy of P12 Ichikawa cells grown in RPMI1640 with untreated serum (RPMI+s) (AID 1963881). For viability: series mostly up to about 46 µM. Note: nearly all actives have a fitted effect of over 35% in size. The note with it: Potency: viability. Summed up:
as §1

Experiment [7] can be described thus: Quantitative highthroughput screen to assess conditional lethalithy of SEM cells grown in Human Plasma-Like Medium with dialyzed fetal bovine serum (HPLM+ds) (AID 1963882). For viability: series mostly up to about 46 µM. Note: nearly all actives have a fitted effect of over 35% in size. The procedure, abridged: as §1
Experiment [8] in a line: Quantitative highthroughput screen to assess conditional lethalithy of SEM cells grown in RPMI1640 with unreated serum (RPMI+s) (AID 1963883). Note: nearly all actives have a fitted effect of over 35% in size. The procedure, abridged: as §1
Experiment [9] is described as follows: Quantitative highthroughput screen to assess conditional lethalithy of SEM cells grown in RPMI1640 with dialyzed fetal bovine serum (RPMI+ds) (AID 1963884). For viability: series mostly up to about 46 µM. Note: nearly all actives have a fitted effect of over 35% in size. Summed up:
as §1
Potency is the fitted concentration of half-maximal effect.

In the case of `CC(C)c1onc(-c2c(Cl)cccc2Cl)c1COc1ccc(C=Cc2cccc(C(=O)O)c2)c(Cl)c1`, the Potency entry in experiment [1], in experiment [2], in [3], in [4], in experiment [5] and in experiment [6] was “inactive” in each case. For the same molecule, the Potency result in experiment [7] and in experiment [8] was “inactive” throughout.
Consider `COc1cc(N2CCC(C(N)=O)CC2)ccc1Nc1nc(N)c(Cl)c(Nc2ccccc2S(=O)(=O)C(C)C)n1`, for which the Potency was 20.9 µM (active) in experiment [1]; 16.6 µM (active) in experiment [2]; 16.6 µM (active) in [3]; 23.5 µM (active) in [4]; 18.7 µM (active) in experiment [5]; 18.7 µM (active) in [6]. Besides, the Potency in experiment [7] is 8.33 µM (active); in experiment [8], 4.18 µM (active); in experiment [9], 9.35 µM (active).
On to `CC(C)(O)[C@H]1CC[C@@](C)([C@H]2[C@@H](O)C[C@@]3(C)[C@@H]4C[C@H](O[C@@H]5O[C@H](CO)[C@@H](O)[C@H](O)[C@@H]5O)[C@H]5C(C)(C)[C@@H](O[C@@H]6OC[C@@H](O)[C@H](O)[C@@H]6O)CC[C@@]56C[C@@]46CC[C@]23C)O1`, for which the Potency entry in experiment [1], in experiment [2], in experiment [3], in [4], in [5] and in experiment [6] was “inactive” each time. Moreover, the Potency result in [7], in experiment [8] and in experiment [9] was “inactive” throughout.
In the case of `CC(C=CC1=C(C)CCCC1(C)C)=CC=CC(C)=CC(=O)Nc1ccc(O)cc1`, the Potency in experiment [1] is 30.3 µM (active); in experiment [2], 17.1 µM (active); in [3], 15.2 µM (active); in experiment [4], 6.05 µM (active); in experiment [5], 2.7 µM (active); in experiment [6], 6.05 µM (active). In addition, the Potency in [7] is 3.4 µM (active); in [8], 6.05 µM (active); in [9], 3.03 µM (active).
For `C[C@@H](Cc1cc2c(c(C(N)=O)c1)N(CCCO)CC2)NCCOc1ccccc1OCC(F)(F)F`, the Potency entry in experiment [1], in experiment [2], in experiment [3], in experiment [4], in [5] and in [6] was “inactive” in each case. In addition, the Potency entry in [7], in experiment [8] and in experiment [9] was “inactive” throughout.
As to `CC(C=CC1=C(C)CCCC1(C)C)=CC=CC(C)=CC(=O)O`, the Potency entry in [1], in experiment [3], in [4], in [5], in [6] and in [7] was “inactive” each time. Moreover, the Potency entry in [8] and in [9] was “inactive” each time. In experiment [2], the Potency is 833 nM (active) and inactive.
For `O=c1ccn([C@@H]2O[C@H](CO)[C@H](O)[C@H]2O)c(=O)[nH]1`, the Potency entry in experiment [1], in [2], in experiment [3], in experiment [4], in [5] and in [6] was “inactive” throughout. For the same molecule, the Potency result in experiment [7], in experiment [8] and in experiment [9] was “inactive” each time.
Consider `CC[C@]1(O)C[C@@H]2CN(CCc3c([nH]c4ccccc34)[C@@](C(=O)OC)(c3cc4c(cc3OC)N(C=O)[C@@H]3C45CCN4CC=C[C@](CC)([C@H]45)[C@@H](OC(C)=O)[C@]3(O)C(=O)OC)C2)C1` (stereo partly specified), for which the Potency entry in experiment [1], in [2], in [3], in experiment [4], in experiment [5] and in experiment [6] was “inactive” in each case.
For the molecule `CN(CC=CC#CC(C)(C)C)Cc1cccc2ccccc12`, the Potency entry in experiment [1], in experiment [2], in experiment [3], in [4], in experiment [5] and in [6] was “inactive” throughout. The Potency entry in [7], in experiment [8] and in experiment [9] was “inactive” throughout.
`CNC[C@@H](O)[C@@H](O)[C@H](O)[C@H](O)CO`: the Potency result in [1], in [2], in experiment [4], in experiment [5] and in experiment [6] was “inactive” each time. Further, in experiment [3], the Potency is 0.526 µM (active).
Turning to `CC(C)=CCCC(C)=CCCC(C)=CCCC(C)=CCCC(C)=CCCC(C)=CCCC(C)=CCCC(C)=CCCC(C)=CCO`, the Potency entry in experiment [1], in experiment [2], in experiment [3], in experiment [4], in experiment [5] and in experiment [6] was “inactive” throughout. The Potency result in experiment [7] is “inactive”.
For the molecule `C[C@H](CCC(=O)O)[C@H]1CC[C@H]2[C@H]3[C@@H](CC[C@]12C)[C@@]1(C)CC[C@@H](O)C[C@H]1C[C@@H]3O`, the Potency result in experiment [1], in experiment [2], in experiment [3], in [4], in experiment [5] and in [6] was “inactive” each time. Also, the Potency result in [7] and in experiment [8] was “inactive” each time.
Consider `C[C@@H]1CCN(C(=O)CC#N)C[C@H]1N(C)c1ncnc2[nH]ccc12`, for which the Potency entry in [1], in [2], in experiment [3], in experiment [4], in experiment [5] and in experiment [6] was “inactive” each time. Besides, the Potency result in experiment [7], in [8] and in experiment [9] was “inactive” each time.
On to `CCC(=O)OCC(=O)[C@@]1(OC(=O)CC)[C@@H](C)C[C@@H]2[C@H]3CCC4=CC(=O)C=C[C@]4(C)[C@@]3(F)[C@@H](O)C[C@@]21C`, for which the Potency in experiment [1] was 7.43 µM (active); in experiment [2] it was 5.9 µM (active); in experiment [3] it was 1.66 µM (active); in [4], 5.9 µM (active); in experiment [5] it was 2.35 µM (active); in [6] it was 4.69 µM (active).
As to `COc1cc([C@H]2Oc3cc([C@H]4Oc5cc(O)cc(O)c5C(=O)[C@H]4O)ccc3O[C@H]2CO)ccc1O`, the Potency result in [1], in experiment [2], in experiment [3], in experiment [4] and in experiment [5] was “inactive” throughout.
Turning to `COC(=O)N[C@H](C(=O)N1CCC[C@@H]1c1ncc(-c2ccc(-c3ccc(-c4cnc([C@@H]5CCCN5C(=O)[C@@H](NC(=O)OC)C(C)C)[nH]4)cc3)cc2)[nH]1)C(C)C`, the Potency entry in experiment [1], in experiment [2], in experiment [3], in [4], in experiment [5] and in experiment [6] was “inactive” throughout. Further, in experiment [7], the Potency result is “inactive”.
Take `CS[C@H]1SC[C@@H]2C(=O)N(C)[C@H](C(C)C)C(=O)OC[C@H](NC(=O)c3cnc4ccccc4n3)C(=O)N[C@H](C)C(=O)N(C)[C@@H]1C(=O)N(C)[C@H](C(C)C)C(=O)OC[C@H](NC(=O)c1cnc3ccccc3n1)C(=O)N[C@H](C)C(=O)N2C`: the Potency is 0.0209 µM (active) in experiment [1]; 0.0209 µM (active) in experiment [2]; 0.0148 µM (active) in experiment [3]; 0.0209 µM (active) in experiment [4]; 0.0105 µM (active) in [5]; 0.0148 µM (active) in experiment [6]. Further, the results for the Potency in experiment [7] and in experiment [8] were 0.0037 µM (active) and 0.0026 µM (active), respectively.
For the molecule `CN(C)CCc1c[nH]c2ccc(Cn3cncn3)cc12`, the Potency is 1.05 µM (active) in experiment [1]; 1.18 µM (active) in [2]; 0.833 µM (active) in experiment [3]; 1.18 µM (active) in experiment [4]; 0.935 µM (active) in experiment [5]; 1.18 µM (active) in experiment [6]. Moreover, the Potency is 0.372 µM (active) in experiment [7] and 0.132 µM (active) in [8].
